Out of some 190,000 compounds screened, about 1,300 (0.68%) were called active. Rule as the data show it: active = inhibition above about 50%; inactive = the rest. Many of the other results were omitted from the sample, so actives are more common in it than they were.
biological target: Mannose-6-phosphate isomerase (Homo sapiens) (UniProt P34949); experiment: MPI inhibition at elevated mannose 6-phosphate – biochemical, fluorescence intensity, high mannose 6-phosphate, primary screen (AID 1220); conditions: recombinant PMI enzyme, coupled fluorescence intensity; at 20 µM; active compounds read high
Sequence (P34949 whole entry, looked up): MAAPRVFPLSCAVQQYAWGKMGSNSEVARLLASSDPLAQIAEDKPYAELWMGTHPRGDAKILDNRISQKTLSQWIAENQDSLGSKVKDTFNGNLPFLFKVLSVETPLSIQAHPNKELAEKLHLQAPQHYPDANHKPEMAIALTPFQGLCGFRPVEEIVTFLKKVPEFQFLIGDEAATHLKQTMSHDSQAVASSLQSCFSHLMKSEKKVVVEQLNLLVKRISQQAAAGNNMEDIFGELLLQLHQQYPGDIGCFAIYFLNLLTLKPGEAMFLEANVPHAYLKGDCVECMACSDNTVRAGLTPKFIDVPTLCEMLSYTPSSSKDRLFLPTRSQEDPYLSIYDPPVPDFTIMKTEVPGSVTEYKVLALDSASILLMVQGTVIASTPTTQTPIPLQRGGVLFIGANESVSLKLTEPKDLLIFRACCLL

inhibition, active:
CCCSc1cc(NCCOC(=O)CCC)c([N+](=O)[O-])c2nonc12 50.7%
CCOc1cc([C@@H]2C[C@H]3CN(c4ccccc4)C(=O)[C@]34CCCN24)ccc1OC 57.1%
COc1ccccc1/C=C/C1=NC(=C\N(C)C)/C(=O)O1 56.8%
CCCCc1nnc(NC(=O)CSc2nc(N)cc(=O)[nH]2)s1 51.1%
C=CCc1cc(/C=C/c2nc(O)c([N+](=O)[O-])c(=O)[nH]2)cc(OC)c1O 68.9%
Oc1ccc(/C=N/Nc2cc(N3CCCC3)nc(N3CCCC3)n2)cc1 58.7%
CCOC(=O)c1c(C)[nH]c2c1-c1ccccc1C(=O)C2=O 62.9%
O=[N+]([O-])c1ccc(Cl)c(C2Nc3cccc4cccc(c34)N2)c1 60.2%
COc1ccc(C(=O)CCNc2ccc3c(c2)OCCO3)cc1 58%
COc1cc(/C=C(\C#N)C(=O)NCCc2ccccc2)cc(OC)c1O 57.6%
COc1cc(C(=O)O/N=C2\C=CC(=O)C=C2C)cc(OC)c1OC 64.7%
Cc1ccc(N)c2c1OCCC2=O 57.7%
CCOc1cc(-c2cc(N)n[nH]2)cc(OCC)c1OCC 61.2%
O=C(CN1CCN(c2ccc(O)cc2)CC1)NC(c1ccccc1)c1ccccc1 64%
Cn1cc(S(=O)(=O)CC(=O)Nc2ccc3c(c2)OCCO3)c2ccccc21 50.9%

inhibition, inactive:
O=C(Cc1ccc(Cl)cc1)NCCS(=O)c1ccc(Cl)cc1 (stereo not given) 8%
CCc1ccccc1NC(=O)c1onc(C)c1Cl -3.2%
CCOC(=O)CSc1nc2c(c(=O)[nH]c(=O)n2C)n1CCc1ccccc1 8.8%
Oc1ccc2cc(Br)ccc2c1CN1CCCC1 43.2%
CCc1oc(C(=O)O)cc1CN(CC)CC 10.9%
COc1ccc2cc(/C=N/NC(=O)CN(c3ccccc3)S(=O)(=O)c3ccccc3)c(Cl)nc2c1 5.6%
O=C(CNC(=O)C1COc2ccccc2O1)N/N=C\c1cccc(O)c1 (stereo not given) -10.8%
Cc1nc(NC(=O)CSc2nnnn2Cc2ccccc2)sc1C 5.5%
COc1ccc2c(c1)C1=NN(/C(C)=C\C(C)=O)C(c3ccccc3)C1CC2 (stereo not given) 47.7%
Nc1nc(NCCCN2CCOCC2)nc(Nc2ccc(F)cc2)c1[N+](=O)[O-] -6.1%
CCOC(=O)c1c2c3c(cccc3[nH]c1=O)C(=O)c1ccccc1-2 -30.6%
CCN(CC)c1ccc(/C=N/Nc2cccc(C)c2)c(O)c1 -62.5%
CCCC(C(=O)NC1CCCC1)N(Cc1ccc2c(c1)OCO2)C(=O)c1snc(C(N)=O)c1N (stereo not given) -8.2%
NC(=O)C1CCN(C(=O)CSc2nc3ccccc3[nH]2)CC1 2.1%
CCOCCNC(=O)c1ccc2c3c(cccc13)CC2 -8.4%
COc1ccc(N/C=C/C(=O)C(F)(F)F)cc1 14.6%
Cn1ccc(C(=O)OCC(=O)Nc2cccc3ccccc23)n1 0.8%
Cc1ccc(NC(=S)NC2CCN(Cc3ccccc3)CC2)cc1 8.2%
CCCCCCNS(=O)(=O)c1ccc(OC)c(OC)c1 5.6%
Cc1cc(C)c(S(=O)(=O)Nc2cccc(S(=O)(=O)NC3=NCCC3)c2)c(C)c1 -4.4%
CNCc1ccccc1Sc1cccc(O)c1 -1.7%
O=C(CSc1nnc(SCc2ccccc2)s1)N/N=C/C=C\c1ccco1 -23%
O=C(N/N=C\c1c(O)ccc2ccccc12)c1ccc(S(=O)(=O)N2CCCCC2)cc1 -8.7%
COc1ccc(S(=O)(=O)N(CC(=O)N2CCN(c3ccccc3OC)CC2)c2ccccc2)cc1 13.1%
O=[N+]([O-])c1cccc(S(=O)(=O)c2cccc([N+](=O)[O-])c2)c1 -1.5%
CCC(C(=O)OCC(=O)Nc1ccc(OC)cc1OC)c1ccccc1 (stereo not given) 10.5%
Cc1cc2nc(CS(=O)(=O)c3ccccc3)cc(=O)n2[nH]1 0.1%
O=[N+]([O-])c1ccc(C2Nc3cccc4cccc(c34)N2)cc1 14.6%
COc1ccc(S(=O)(=O)N(CC(C)C)CC(C)C)c2cccnc12 10.4%
CCOC(=O)c1ccc(NC(=O)CSc2nnc(CNc3ccc(C)cc3)n2C)cc1 11.2%
CCc1nc2ccc(C(=O)Nc3ccc(NC(C)=O)cc3)cc2nc1CC 7.1%
COc1ccc(CC(=O)NC2CC(C)(C)NC(C)(C)C2)cc1 -9%
NC(N)=N/N=C/c1ccc(OCc2ccccc2)cc1 1.2%
COC(=O)C(C)Sc1nc(N)c(NC(=O)c2ccco2)c(=O)[nH]1 (stereo not given) 1.6%
C=C(C)C1Cc2c(C)nn(-c3ccccn3)c2C1 (stereo not given) -10.9%
O=C(/C=C/c1ccc(-c2ccccc2[N+](=O)[O-])o1)c1ccccc1 47.3%
CCCN1C2CCCC1CC(NC(=O)c1ccccc1OCC)C2 (stereo not given) 0%
O=C(CNc1ccc(Br)cc1)NNC1=NCCC1 -3.4%
COc1cc(C=C(c2nc3ccccc3s2)c2nc3ccccc3s2)ccc1O 34.4%
CCOCCCNc1ncc2c(n1)CC(c1ccc(C)cc1)CC2=O (stereo not given) 9.4%
O=c1c(Cl)c(N/N=C/c2ccc(Br)cc2)cnn1-c1ccccc1 4.9%
Cc1nc(N2CCN(S(=O)(=O)c3cccc4nonc34)CC2)c2c3c(sc2n1)CCCC3 14.8%
O=C(Oc1cccc2cccnc12)c1cccc(-n2cnnn2)c1 27.9%
Cc1ccc(N=Cc2ccc(N(C)C)cc2)cc1 9.3%
O=S(=O)(O/N=C1\CCCc2ccccc21)c1ccc(Cl)cc1 -28.3%
CCNc1ccc2noc3c2c1C(=O)c1ccccc1-3 46%
CCN(CC(=O)NCc1cccs1)C(=O)CCc1c[nH]c2ccccc12 8.8%
Cc1cc(C)nc(NC(=O)c2cc(Br)ccc2Cl)n1 -2.5%
CC(=O)Nc1ccc(N=Cc2ccc(OCc3ccccc3)cc2)cc1 10.3%
COc1cc2c(C(=O)N3CCN(C)CC3)c(C)oc2cc1Br 11.7%
Oc1ccc(C=Nc2ccc(N3CCOCC3)cc2)c(O)c1 13.7%
COc1cc(CNCCO)cc(Br)c1OCc1ccccc1 1.8%
CCN(C(=O)CSc1nnc(-c2c[nH]c3ccccc23)o1)C1CCS(=O)(=O)C1 (stereo not given) 4.2%
COC(=O)c1cc(OC)c(OC)cc1NC(=S)Nc1cccc(C(C)=O)c1 -8%
O=C(O)CNc1nc(Cl)ccc1[N+](=O)[O-] 13.4%
Cc1ccc(-n2nc(C)c(/C=N/NC(=O)c3cccnc3)c2Cl)cc1 15.6%
COc1cccc2c1C(=O)c1ccc3ccccc3c1C2=O -81.6%
CCOc1ccc(N=C(NN)c2ccc3ccccc3n2)cc1 -57.4%
COc1cc(C(c2sc3nc(C)nn3c2O)N2CCc3ccccc3C2)cc(OC)c1OC (stereo not given) 5.1%
Cc1ccccc1Cn1nnc(-c2ccc3c(c2)OCO3)n1 12.9%
O=c1cc(N2CCOCC2)c2ccccc2o1 4.1%
CC(C)(C)c1ccc(S(=O)(=O)N2CCCC2C(=O)N2CCOCC2)cc1 (stereo not given) 3.5%
COC(=O)c1ccc(S(=O)(=O)N2CCCCC2)o1 9%
O=C(Cn1nnc(-c2ccccc2F)n1)Nc1cccc2ncccc12 -0.5%
O=C(COC(=O)c1cccs1)NCc1ccco1 -3.4%
COc1ccc(OC)c(NC(=O)N[C@@H](Cc2ccccc2)C(=O)O)c1 8.2%
COc1ccc(/C=C2/CCc3ccccc3C2=O)cc1OC 29.2%
CC(C)c1ccc(NC(=O)COc2ccccn2)cc1 4.4%
C=CCOC(=O)C1=C[C@@H](c2ccc3c(c2)OCO3)C[C@@H](OCc2ccc(CO)cc2)O1 20%
O=C(O)CCSc1nnc(COc2ccc([N+](=O)[O-])cc2)n1-c1ccccc1 7.5%
CC(C)(C)c1nnc(N/N=C/c2ccccc2O)n(N)c1=O -27.3%
COc1ccc2o/c(=N/NC(=S)Nc3ccccc3)c(C(N)=O)cc2c1 7.1%
COc1ccc(/C(N)=N/OC(=O)COc2ccccc2Cl)cc1 6.3%
Cc1ccc2cccc(OCC(=O)N3CC(C)CC(C)C3)c2n1 (stereo not given) 26.7%
O=C1CC(=O)N(CCc2ccccc2)C(=O)N1CCc1ccccc1 7.8%
COc1ccc(Br)cc1CN1CCN(C(=O)c2ccc(OC)c(OC)c2)CC1 2.3%
Nn1c(SCc2ccccn2)nncc1=O -1.6%
COc1ccc(CNc2oc(Cc3cccc4ccccc34)nc2C#N)cc1 9.4%
CCOC(=O)c1c(/N=C/c2cc(C)ccc2O)sc2c1CCN(C)C2 -5.7%
Cc1ccc2nc3c(cc2c1)c(NC(=O)c1cccnc1)nn3C 13.2%

Reference: PubChem BioAssay AID1220 (Sanford-Burnham Center for Chemical Genomics, 2008)
